# In the supplement of paper PMC10127200:
# Where a name gives a salt, the structure may show the parent alone.
# Legend:
# Assay in all cases: Euclidean distance of Cell Painting phenotypic profile (signed KS, 77 features) to DMSO centroid (dimensionless distance); 5 or 10 uM (library dependent); higher = stronger phenotypic change vs DMSO (phenoactivity)
# Settings in all cases: 48 h
# [1] = test system: 786-O
# Method in brief: (§1)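 Five cancer lines, together with a healthy fibroblast line, received library compounds for 48 h at a library-dependent 10 or 5 uM and 0.1% DMSO final. Harmony then derived 77 features from confocal 20X images (9 fields/well) of the stained cells, scoring each as a signed Kolmogorov-Smirnov statistic against same-plate vehicle wells. After plate-position correction, correlation weighting and replicate averaging at the top dose, phenoactivity was taken as each profile's Euclidean distance to the median vehicle profile.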
# [2] = test system: A549
# Method in brief: as §1
# [3] = test system: DU145
# Method in brief: as §1
# [4] = test system: FB
# Method in brief: as §1
# [5] = test system: HEPG2
# Method in brief: as §1
# [6] = test system: OVCAR4
# Method in brief: as §1
SMILES,Euclidean distance [1],Euclidean distance [2],Euclidean distance [3],Euclidean distance [4],Euclidean distance [5],Euclidean distance [6]
CN1CCN(Cc2ccc(Nc3ncc(Cl)c(Nc4ccccc4S(=O)(=O)N(C)C)n3)cc2)CC1,3.04,3.57,3.22,2.93,2.81,3.88
COc1ccnc(C[S+]([O-])c2nc3cc(OC(F)F)ccc3[nH]2)c1OC (centres undefined) [Pantoprazole sodium],0.766,0.778,1.1,1.01,1.03,0.752
CC(C)c1c(C(=O)Nc2ccccc2)c(-c2ccccc2)c(-c2ccc(F)cc2)n1CC[C@@H](O)C[C@@H](O)CC(=O)O [atorvastatin],1.57,1.35,3.44,3.29,0.836,1.24
C=C1C(=O)O[C@H]2[C@H]1CC/C(C)=C/CC[C@@]1(C)O[C@@H]21 [(-)-Parthenolide],3.29,1.26,3.27,2.7,1.55,1.16
Cc1ccc(-c2ncc(Cl)cc2-c2ccc(S(C)(=O)=O)cc2)cn1 [Etoricoxib],0.705,0.64,0.802,1.09,0.559,0.802
CC(C)(C)CC(C)(C)c1ccc(OCCOCC[N+](C)(C)Cc2ccccc2)cc1 [Benzethonium Chloride],3.02,2.7,2.15,1.82,2.43,2.37
Nc1ncc2ncn(CC3(OCP(=O)(O)O)CC3)c2n1 [Besifovir],1.03,0.329,1.01,1.2,0.716,0.915
O=c1ccn([C@@H]2O[C@H](CO)[C@@H](O)[C@H]2O)c(=O)[nH]1 [Uridine],1.22,0.801,0.955,0.869,1.9,0.863
Cc1ccc(NC(=O)c2cccc(N(C)C)c2)cc1NC(=O)c1ccc(O)cc1,2.67,2.66,2.38,2.03,1.55,2.26
O=c1c(O[C@@H]2O[C@H](CO)[C@@H](O)[C@H](O)[C@H]2O)c(-c2ccc(O)c(O)c2)oc2cc(O)cc(O)c12 [Isoquercitrin],0.868,0.899,0.931,0.989,0.812,1.03
CC(C)(Oc1ccc(Cl)cc1)C(=O)O [Clofibric Acid],0.903,0.74,0.644,0.793,0.498,0.547
CCN(c1cc(-c2ccc(CN3CCOCC3)cc2)cc(C(=O)NCc2c(C)cc(C)[nH]c2=O)c1C)C1CCOCC1 [Tazemetostat (EPZ-6438)],0.99,1.2,0.651,0.92,0.489,1.16
CCN(CC)CCCCNc1ncc2cc(-c3cc(OC)cc(OC)c3)c(NC(=O)NC(C)(C)C)nc2n1,3.18,1.42,2.75,3.93,1.84,1.16
CC[C@H]1OC(=O)[C@H](C)[C@@H](O[C@H]2C[C@@](C)(OC)[C@@H](O)[C@H](C)O2)[C@H](C)[C@@H](O[C@@H]2O[C@H](C)C[C@H](N(C)C)[C@H]2O)[C@](C)(O)C[C@@H](C)C(=O)[C@H](C)[C@@H](O)[C@]1(C)O [Erythromycin thiocyanate],1.01,1.44,0.991,1.53,0.812,1.95
CC(NCCC(c1ccccc1)c1ccccc1)c1ccccc1 (centres undefined) [Fendiline hydrochloride],1.96,2.16,1.45,1.24,2.42,1.41
NCCc1ccc(O)c(O)c1 [Dopamine HCl],1.84,0.481,0.944,1.26,0.844,3.26
CCN(CC)CCNC(=O)c1c(C)[nH]c(/C=C2\C(=O)Nc3ccc(-c4csc(-c5ccccc5)n4)cc32)c1C [Amcasertib (BBI503)],5.91,5.2,7.77,5.61,2.05,2.89
CN1CCOC(c2ccccc2)c2ccccc2C1 (centres undefined) [Nefopam HCl],1.21,0.668,0.813,1.07,0.77,1.29
Cc1cc(C)cc(NC(=O)Cc2ccc(OC(C)(C)C(=O)O)cc2)c1 [Efaproxiral Sodium],1.04,0.727,0.774,0.966,0.587,0.981
O=C(O[C@@H]1Cc2c(O)cc(O)cc2O[C@@H]1c1cc(O)c(O)c(O)c1)c1cc(O)c(O)c(O)c1 [(-)-Epigallocatechin Gallate],0.998,0.875,1.33,1.39,1.17,0.757
COc1ccc2[nH]c([S@@+]([O-])Cc3ncc(C)c(OC)c3C)nc2c1 [NEXIUM (esomeprazole magnesium)],1.31,0.829,1.47,0.904,1.81,1.65
CCc1c2c(nc3ccc(OC(=O)N4CCC(N5CCCCC5)CC4)cc13)-c1cc3c(c(=O)n1C2)COC(=O)[C@]3(O)CC [Irinotecan HCl Trihydrate],3.01,3.5,4.47,4.08,3.19,3.1
CC(C)(C)NCC(O)c1ccc(O)c(CO)c1 (centres undefined) [Salbutamol Sulfate],1.57,0.928,1.27,0.735,1.31,1.78
COc1c2occc2c(OC)c2c(=O)cc(C)oc12 [Khellin],1.37,0.619,0.84,0.769,1.17,0.887
